Compound activity deposited in PubChem by National Center for Advancing Translational Sciences (NCATS).
D1 antagonist: Antagonist of Human D 1 Dopamine Receptor: qHTS. D(1A) dopamine receptor (Homo sapiens), P21728. HEK293 TREx D1 cells, calcium flux, dopamine EC80; stronger effect = lower value. activity change, negative = inhibition, % at 10 µM. hit rate 3.2% among 360,000. AID 504652, 2011; in the data active = activity change below about -30%; also: % is scaled to controls: 0 for no effect and ±100 for the full control effect
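Compound effects on dopamine-evoked calcium signalling were measured in tetracycline-induced HEK293 Trex D1 cells. Dopamine at EC80 followed a 180 s compound pre-read, and fluorescence was tracked kinetically for 180 s more.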
D1 ag: Allosteric Agonists of the Human D1 Dopamine Receptor: qHTS. D(1A) dopamine receptor (Homo sapiens), P21728. HEK293 T-REx D1 cells, calcium flux, agonist mode. activation, % at 2 µM. hit rate 1% among 360,000. AID 504660, 2011; also: 0% is about no effect
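Inducible HEK293 T-REx D1 cells, force-coupled to calcium signalling, were plated at 4000 cells/well with tetracycline and held overnight at 30 C. After no-wash calcium dye loading, compound-evoked calcium rise over 180 s flagged agonists.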
TRHR enhancer: qHTS for Small Molecule Agonists and Allosteric Enhancers of Human TRH Receptor: Primary Screen for Enhancers. AID 493056, 2011. TRHR cells, fluo-8 calcium fluorescence, EC20 TRH enhancement. enhancement, % at 2 µM. hit rate 0.66% among 360,000; in the data active = enhancement above about 30%; also: 0% is about no effect
Target sequence (P34981 whole entry, looked up): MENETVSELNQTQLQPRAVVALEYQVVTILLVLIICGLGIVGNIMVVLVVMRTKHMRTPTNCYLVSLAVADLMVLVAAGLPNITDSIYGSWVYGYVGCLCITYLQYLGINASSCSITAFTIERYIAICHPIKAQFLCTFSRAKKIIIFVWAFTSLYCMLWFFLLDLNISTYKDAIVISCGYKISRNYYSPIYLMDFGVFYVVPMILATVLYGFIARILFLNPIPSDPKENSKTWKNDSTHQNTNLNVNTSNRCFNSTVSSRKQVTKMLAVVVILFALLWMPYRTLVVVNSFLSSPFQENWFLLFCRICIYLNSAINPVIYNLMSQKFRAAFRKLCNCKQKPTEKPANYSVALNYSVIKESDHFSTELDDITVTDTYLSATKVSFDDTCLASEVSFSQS
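TRHR-expressing cells loaded with fluo-8 calcium dye were read kinetically (ex 480/em 530) during compound addition, then stimulated with an EC20 of TRH (10 nM final). Enhancement of the Gq-mediated intracellular calcium response was scored.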
TRHR ag: qHTS for Small Molecule Agonists and Allosteric Enhancers of Human TRH Receptor: Primary Screen for Agonists; Thyrotropin-releasing hormone receptor (Homo sapiens), P34981; TRHR cells, calcium flux fluo-8, FDSS agonist mode; activation, % at 2 µM; hit rate 0.18% among 360,000; also: 0% is about no effect
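Agonist-mode FDSS calcium read (Ex 480/Em 530, 1 s cycles) in 1536-well TRHR cells with fluo-8 dye, after 10-cycle baseline and 23 nL compound addition; TRH at EC20 (10 nM final) added afterwards for the enhancer phase.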
D1 PAM: Potentiators of Human D1 Dopamine Receptor: qHTS; D(1A) dopamine receptor (Homo sapiens), P21728; HEK293 TREx D1 cells, calcium flux, dopamine EC20 potentiation; potentiation, % at 10 µM; hit rate 0.036% among 360,000; in the data active = potentiation above about 30%; also: 0% is about no effect
* marks the source's active call; other numbers are inactive results; . = no result given; ! = not confirmed by another sample. In the library only some 4.6% were active in any assay of this set; here they are far more common. Rule as the data show it, unless noted: active = activation above about 30%; inactive = the rest.

SMILES	D1 antagonist	D1 ag	TRHR enhancer	TRHR ag	D1 PAM
COC(=O)Cn1ccc2cc(S(=O)(=O)N3CCCCC3)ccc21	-51*!	5	7	0	-1
Cc1nn(-c2ccccc2)c(Cl)c1/C=N/NC(N)=O	-32*	2	-2	-1	2
O=C(c1ccccc1)c1coc2ccc(O)c(Cl)c12	75	111*	-1	0	5
Cc1cccc(OCCCCn2nnc3sc4c(c3c2=O)CCC(C)C4)c1 (stereo unspecified)	-2	-1	4	0	0
CC(C)(C)c1ccc(OCC(=O)NC(Cc2c[nH]c3ccccc23)C(=O)O)cc1 (stereo unspecified)	13	49*	-5	1	-1
CCNc1nc2c(c(=O)n(C)c(=O)n2C)n1Cc1ccc(F)cc1	-10	9	-5	0	0
Cc1ccc(CSCCNS(=O)(=O)c2ccc(C)cc2)cc1	-40*	7	6	1	-6
COc1ccc(CNC(=O)Cn2c(-c3ccccc3)cc(C(C)=O)c2C)cc1OC	-26	1	-5	0	-4
CNC(=S)N(CCO)Cc1cc2cc3c(cc2[nH]c1=O)OCO3	-17	2	6	1	-2
O=C(Nc1ccc(C(F)(F)F)cc1)c1ccccc1Br	-38*	4	1	0	-7
C[C@H](NC(=O)c1nc[nH]c1C(=O)NCc1ccccc1)c1ccccc1	-41*	1	-11	1	-4
CCc1cccc(NC(=O)Cn2c(=O)n(CCc3ccc(OC)c(OC)c3)c(=O)c3ccccc32)c1	2	7	3	-1	-2
COc1ccc(NC2=C(c3ccc(OC)cc3)C(=O)c3ccccc32)cc1	-18	-1	-15	1	-7
COc1ccc(-n2c(=O)c3ccc(C(=O)NCc4ccc(C)cc4)cc3n(CC(=O)Nc3ccc(C)cc3)c2=O)cc1	3	8	-10	3	0
COc1ccc(CNC(=O)COC(=O)CCCOc2ccc(Cl)cc2Cl)cc1	-3	31*	-1	-1	4
COc1cc(NC(=O)Cn2c(=O)n(Cc3ccco3)c(=O)c3sc4ccccc4c32)cc(OC)c1	-1	1	1	0	-3
COc1cc2c(=O)n(Cc3ccccc3Cl)c(=O)n(CC(=O)Nc3ccccc3)c2cc1OC	-1	4	6	2	-2
Cc1c(Cl)cccc1NC(=O)CC(c1ccc(F)cc1)N1Cc2ccccc2C1=O (stereo unspecified)	2	22	4	-1	-2
COc1cc2c(cc1OC)C(c1ccccc1)N(C(=O)CCl)CC2 (stereo unspecified)	-32*	2	-5	4	-5
Cc1ccc2sc(N(CCCN(C)C)C(=O)c3ccco3)nc2c1C	17	17	8	1	-1
O=C(C1CCCCN1S(=O)(=O)c1ccccc1)N1CCCCC1 (stereo unspecified)	14	-1	9	-1	0
Cc1nc(-c2ccc(Cl)cc2)sc1CCNC(=O)c1ccc(C(F)(F)F)cc1	3	4	6	0	1
CC(C)C(NC(=O)c1ccccc1Br)c1ccccc1 (stereo unspecified)	12	1	-2	-1	6
O=C(O)c1ccccc1C(=O)N1CCN(c2cccc(Cl)c2)CC1	-44*	5	-1	1	-24
Nc1nc(CSc2ccc(Cl)cc2)nc(N2CCCCC2)n1	0	3	2	0	3
SMILES	D1 antagonist	D1 ag	TRHR enhancer	TRHR ag	D1 PAM
COc1cc(/C=C2\SC(=S)N(N3CCOCC3)C2=O)cc(OC)c1OC	-13	8	-6	1	17
COc1ccc(NC(=O)Nc2ccccc2F)c(C)c1	-37*	2	18	0	-3
Cn1c(=O)c(/C=C/c2ccc(F)cc2)nc2ccccc21	-2	0	-9	5	-3
O=C1OCC2=C1C(c1ccc(F)cc1)CC(=O)N2c1ccc(F)cc1 (stereo unspecified)	3	3	-11	-1	-2
O=C(Nc1ccc(Cl)cn1)c1ccc2[nH]c(=O)c(=O)[nH]c2c1	-30*	1	0	0	-2
CCN(c1ccccc1)S(=O)(=O)c1ccc(C(=O)N(CCCN(C)C)c2nc3cc4c(cc3s2)OCO4)cc1	-25	42*	6	6	-6
Cc1ccccc1Nc1nc(N)nc(COC(=O)c2ccc(O)cc2)n1	-43*	17	5	2	-10
O=C(NNC(=S)NCc1ccc(Cl)cc1)c1cccnc1	-35*	3	-4	0	-1
CC(C)(C)c1ccc(-c2nc(SCC(=O)Nc3ccc(Cl)cc3)[nH]c(=O)c2C#N)cc1	-11	132*	16	5	-2
COc1cccc(CNCc2cc(OC)cc(OC)c2)c1	-12	10	4	0	-8
COc1ccc(NC(=O)Cn2c(=O)n(Cc3ccccc3)c(=O)c3oc4ccccc4c32)cc1Cl	8	0	0	0	1
O=C(NCCc1cccs1)C1CCC(=O)N(CCc2cccc(F)c2)C1 (stereo unspecified)	2	-1	-8	0	2
Cc1ccc(NC(=O)Nc2ccc3c(c2)N(C)C(=O)CS3)cc1C	-44*	20	11	-1	.
CCOC(=O)NN1C(=O)c2ccccc2NC1c1ccccn1 (stereo unspecified)	-30*	3	-3	0	-3
CCOc1ccccc1N(C)C(=O)Cn1cnc2onc(-c3ccc(F)cc3)c2c1=O	-31*	3	-7	1	2
CCOC(=O)Cc1cc(=O)[nH]c(/N=C(\N)Nc2ccc(C)c(C)c2)n1	-44*	4	1	0	-7
CC(=O)c1ccc(N2CCN(C(=O)c3cc(S(=O)(=O)N4CCCCCC4)cn3C)CC2)cc1	0	2	3	0	-3
CC1CC(C)CN(CCOc2ccc(Cl)cc2Cl)C1 (stereo unspecified)	-28	10	0	0	-23
O=C(O)CCCC(=O)N1CCN(c2ncccn2)CC1	-36*	2	-2	0	-10
O=C(/C=C/c1ccc([N+](=O)[O-])cc1)NCCN1C(=O)S/C(=C\c2ccc(F)cc2)C1=O	-31*	1	3	0	-4
O=C(CN1CCCN(S(=O)(=O)c2ccc(Br)cc2)CC1)Nc1ccc2c(c1)OCO2	-49*	0	-6	0	-15
CCOC(=O)CCc1c(C)c2ccc(OC(C)C(=O)OCC)c(C)c2oc1=O (stereo unspecified)	-41*	18	12	-1	-12
